According to ChEMBL document CHEMBL3988442, “University of Dundee, Small-Polar-MMV Screening Library” (2021):
Out of some 85,000 compounds screened, about 440 (0.52%) showed an effect of 50% or more. What follows is part of a selection rich in strong results, with near analogues and random picks from the rest.

Assay: In vitro enzyme assay to detect hydrolysis of chlorophenol red-beta-D-[…] directly proportional to the number of Toxoplasma stably expressing beta-galactosidase
Format: functional, organism-based, Toxoplasma gondii
Design: scale not given: in the data most compounds retested in dose-response had high values

| SMILES | Percent Effect (50 µM) [%] | Percent Effect (10 µM) [%] |
| --- | --- | --- |
| CC(=O)Cc1ccn(C(C)C)n1 | -14.04 |  |
| Cc1ncc(CN2CCOC(c3ccc(-c4cc[nH]n4)cn3)C2)s1 (stereo not drawn) |  | -16.2 |
| Cc1oc(-c2ccoc2)nc1CN1CCC[C@H]1CO |  | 75.83 |
| CC(C)NC(=O)CCN1CCC(CN2CCCC2)CC1 | 15.46 |  |
| O=C(Nc1cccc(F)c1)C1CCCN1 (stereo not drawn) | 7.876 |  |
| NC(=O)C[C@@H](N)c1ccc(Cl)cc1 | 0.4297 |  |
| COc1c(CNCCS(C)(=O)=O)c(C)nn1C | 3.832 |  |
| CC(C)NC(=O)NCCn1cnc(C2CCCC2)cc1=O |  | 7.593 |
| CC(c1nc(C2CC2)no1)N1CCN(CC(=O)N2CCOCC2)CC1 (stereo not drawn) |  | 3.194 |
| COc1cc(NC(=O)CCN2CC(O)C2)cc(OC)c1 | -10.62 |  |
| CC(Sc1n[nH]c(-c2ccccn2)n1)C(=O)N(C)C (stereo not drawn) | 2.084 |  |
| Cc1ccc2c(c1)C(=O)NCC2 | -9.759 |  |
| CCn1cc(S(=O)(=O)N2CCNCC2)c(C)n1 | -15.85 |  |
| Cc1cc(CNCc2c(C)nn(C)c2N2CCOCC2)no1 |  | -17.93 |
| COC(=O)Nc1nc2c(s1)CN(C(=O)NCc1cccs1)CC2 |  | 1.645 |
| C1CC(c2noc(C3CC3)n2)CN(CCOCC2CC2)C1 (stereo not drawn) |  | 10.99 |
| CN(C)CCCN(CCC#N)C(=O)c1ccccn1 | 5.806 |  |
| COc1ccccc1C1(CNc2snc(Cl)c2C#N)CCOCC1 |  | -0.2674 |
| Cc1ccc(CN2Cc3nnn(C)c3C(COCc3ccccc3)C2)s1.O=C(O)C(F)(F)F (stereo not drawn) |  | 57.56 |
| CCn1nc2c(cc1=O)CN(c1ncnc3ccsc13)CC2 |  | 76.59 |
| CC1CCCCN1CCNC(=O)c1ccccn1 (stereo not drawn) | 1.645 |  |

| SMILES | Percent Effect (50 µM) [%] | Percent Effect (10 µM) [%] |
| --- | --- | --- |
| O=C(c1ccco1)N1CCC(N2CCCC2)CC1 | -19.12 |  |
| COc1c(C(=O)NCc2cccnc2)nnn1Cc1ccccc1 |  | 61.62 |
| Cn1cc(S(N)(=O)=O)c(C(F)(F)F)n1 | 17.97 |  |
| O=C(NCC1CCCO1)c1cnn2cccnc12 (stereo not drawn) | -4.539 |  |
| CN1CCc2nc(NC(=O)c3cncc(Br)c3)sc2C1 | -4.285 |  |
| Cc1nc2c(c(NCc3cnc4c(c3)CCC4)n1)CNC2 |  | -1.27 |
| CN1C(=O)c2cccn2CC1CNC(=O)c1ccco1 (stereo not drawn) | 46.69 |  |
| COC(=O)c1cccc(COC(=O)CCNC(C)=O)c1 | -1.212 |  |
| COc1ccc(CC(=O)NCC2CCCNC2)cc1F (stereo not drawn) | 55.41 |  |
| CCN1C[C@H](NC(=O)c2snnc2C(C)C)[C@@H](OC)C1 | 82.91 |  |
| CCN(CC)CCNC(=O)c1ccc(-n2ccc3ccccc32)s1 |  | 63.07 |
| N#Cc1ccc(-n2nccc2N)cc1 | 92.39 |  |
| N[C@@H]1CCC[C@@H](Oc2ccc(F)cc2Oc2cccc(F)c2)[C@@H]1O |  | 2.748 |
| Cc1cc(C(=O)NC(C)c2ccncc2)ncn1 (stereo not drawn) | 8.375 |  |
| Cc1nc(C2(O)CCCNCC2)sc1CCOc1ccc(F)cc1.Cl (stereo not drawn) |  | 11.11 |
| CCC(C)(NCc1cc(F)ccc1F)C(N)=O (stereo not drawn) | -22.31 |  |
| Nc1ccnn1-c1ccccn1 | -4.085 |  |
| O=C1CCCCN1Cn1cnc2c(Br)cccc2c1=O | -5.958 |  |
| CCN(CC)C(=O)CN1CCC(N)CC1 | -1.204 |  |
| Nc1ncccc1CN1CCN(C2CCOCC2)CC1 | 4.597 |  |
| CC(C)(C)c1cn2c(n1)C(CNCc1cnn3ccccc13)CCC2 (stereo not drawn) |  | 84.08 |

| SMILES | Percent Effect (50 µM) [%] | Percent Effect (10 µM) [%] |
| --- | --- | --- |
| NCc1nc(-c2ccccn2)cs1 | -2.115 |  |
| N#Cc1ccc(NCc2cccc(OCC3CCCO3)c2)nc1 (stereo not drawn) |  | -17.65 |
| CC(C)c1nc2c(n1C)CCN(Cc1cccc(C(N)=O)c1)C2 |  | -1.993 |
| CO[C@H]1[C@@H]2CC[C@H]1CN(c1nc(C)nc3ccsc13)C2 |  | 70.73 |
| CC(C)=CCN1CCN(CCO)CC1CCO (stereo not drawn) | 22.16 |  |
| OCCNc1nc2ccccc2s1 | 92.76 |  |
| CC1CCCCN1C(=O)NCCNC(=O)c1ccn[nH]1 (stereo not drawn) | -2.19 |  |
| OCCNc1nccc(-c2c[nH]nc2-c2ccco2)n1 |  | 54.25 |
| Cc1cc(C)cc(NC(=O)CN2CCC(O)CC2)c1 | 5.146 |  |
| CCC(C)C(=O)Nc1nccs1 (stereo not drawn) | -54.41 |  |
| CN(C)CC1CNCCO1 (stereo not drawn) | -14.23 |  |
| COc1ccc(OCCc2sc(C3(O)CCCNCC3)nc2C)cc1.Cl (stereo not drawn) |  | 31.45 |
| Cc1nccc(CNc2ncc(C(N)=O)cc2Cl)n1 | -11.46 |  |
| CS(=O)(=O)N1CCN(C(=O)c2cnn3c2OCCC3)CC1 |  | -9.448 |
| Cc1cc(Br)oc1C(=O)NCCOC(N)=O | -2.351 |  |
| CC(Nc1cccc2c1OCCO2)C(=O)Nc1ccc(S(N)(=O)=O)cc1 (stereo not drawn) |  | 5.712 |
| Clc1ccccc1C1(c2ccnc(C3CCCC3)n2)CCNCC1 |  | 92.51 |
| CCS(=O)(=O)N1CCC2(CC1)CN(c1cccnc1)C(=O)CO2.O=C(O)C(F)(F)F |  | -35.87 |
| Cn1cc(CC(=O)Nc2ccc(I)cn2)cn1 | -1.266 |  |
| CC(=O)Nc1ncc(S(=O)(=O)N2CCN(C3CCCCC3)CC2)s1 |  | -4.699 |
| Cc1ccc(S(=O)(=O)NCC2(O)CCOc3ccccc32)s1 (stereo not drawn) |  | 3.665 |

| SMILES | Percent Effect (50 µM) [%] | Percent Effect (10 µM) [%] |
| --- | --- | --- |
| CCCn1ncc(-c2ccnc(NC3CCCc4ccccc43)n2)c1C (stereo not drawn) |  | 4.434 |
| NC(=O)CC1CCCCN1c1ccc(C(F)(F)F)cn1 (stereo not drawn) | -10.18 |  |
| NC(=O)CN1CC(c2nc(C3CC3)no2)C1.O=C(O)C(=O)O |  | -8.991 |
| O=C(COc1ccc2c(c1)CCCC2=O)NCc1ccco1 |  | -0.7551 |
| N[C@@H]1CC[C@@H]1NC(=O)c1scc2c1OCCO2 | -7.783 |  |
| O=C(CC1CC1)N1CCC2(CC1)CN(c1cccnc1)C(=O)CO2.O=C(O)C(F)(F)F |  | -21.74 |
| CSc1ccccc1NCC(=O)NC1CC1 | 51.75 |  |
| COCCc1noc(C2CNC2)n1 | -4.923 |  |
| O=C(O)C(F)(F)F.O=C([C@@H]1CCO[C@@H]2CCN(Cc3ccc(F)cc3)C[C@H]21)N1CCCCO1 |  | 73.44 |
| CCOc1ccc2ccccc2c1CNCC1CCS(=O)(=O)C1.Cl (stereo not drawn) |  | -7.781 |
| CCn1c(SCC(N)=O)nnc1-c1cccnc1 | -5.033 |  |
| NCc1cccc(OCc2ccccn2)c1 | -1.325 |  |
| CCCNC(=O)C1=NN(C)C(=O)CC1 | -13.89 |  |
| C1CC(C2CNC2)CO1 (stereo not drawn) | 5.994 |  |
| CN(CC(=O)Nc1ccsc1)C1CCS(=O)(=O)C1 (stereo not drawn) | -6.022 |  |
| Cc1ccc(C)c(NC(=O)CN2CCC(O)CC2)c1 | -4.783 |  |
| COC1CNc2ccccc2C1 (stereo not drawn) | -15.01 |  |
| Cc1cccc(Cn2cc(Br)c(NS(C)(=O)=O)n2)c1 |  | 46.94 |
| CC(C)c1nnsc1CNC(=O)CCc1csc(N)n1 | -4.031 |  |
| Cc1nc(C2(NCc3c(C)nn(C)c3N3CCOCC3)CCC2)no1 |  | 56.3 |
